These entries were drawn from the full list.
GIRK2 act = GIRK2 channel activation | P48051 | HEK293-GIRK2 thallium flux, Thallos fluorescence, MPD | calls only for hits at 25 µM | actives 0.05% (n = 63,000); call rule not given here
Calls only; i = inactive.

SMILES	GIRK2 act
Cn1cc(C(=O)Nc2nc(-c3ccco3)cs2)nn1	i
COC(=O)c1ccc(Cl)c(NC(=O)CCC2CCCCC2)c1	i
Cc1ccc(C(=O)N2CCC3(CC2)CC(=O)c2ccccc2O3)cc1C	i
CCc1nc2sc(C(c3ccc(C(F)(F)F)cc3)N3CCCC3)c(O)n2n1 (stereo not drawn)	i
CCCS(=O)(=O)N1CCc2ccc(NC(=O)C3(c4cccs4)CCCC3)cc2C1	i
COc1ccc(OC)c(N2C(=NC(=O)CCCC(=O)O)SC3CS(=O)(=O)CC32)c1 (stereo not drawn)	i
CCn1cc(C(=O)NCCOC)c(S(=O)(=O)N2CCN(c3cccc(Cl)c3)CC2)n1	i
O=S1(=O)CCC(CNS(=O)(=O)c2c(F)cccc2F)C1 (stereo not drawn)	i
CCOc1ccc(-c2noc(Cn3c(=O)n(CCCOC)c(=O)c4ccccc43)n2)cc1	i
Cn1c(=O)n(CCN2CCCCC2)c(=O)c2c1nc1n2CCCN1c1ccc(Cl)cc1	i
CCNC(=O)Cc1nc(-c2ccncc2)n[nH]1	i
COc1ccc(OCc2noc(CNC(=O)CSc3nnnn3C)n2)cc1	i
COc1ccc(NC(=O)CSc2nccnc2N2CCN(c3ccccc3OC)CC2)cc1	i
Cc1ccc(Cl)cc1NC(=O)CSc1nccn1-c1cccc(C(=O)NCc2ccco2)c1	i
COc1ccccc1NC(=O)CSc1nccn1-c1cccc(C(=O)NCc2cccs2)c1	i
O=C(/C=C/c1ccccc1)N1CCC(CSCc2ccco2)CC1	i
O=C(CCn1ccc(=O)[nH]c1=O)N1CC(Oc2nc3c(Cl)cccc3s2)C1	i
Cc1cc(C)c(C)c(S(=O)(=O)NCC(=O)N2CCN(C(=O)c3ccco3)CC2)c1C	i
COC(=O)c1ccc(NC(=O)CSc2nnc(N3CCN(c4ccc(F)cc4)CC3)s2)cc1	i
CC(=O)c1cccc(NC(=O)CSc2nccn2-c2ccc(C(=O)NCc3ccccc3)cc2)c1	i
Cc1c(C)n2c3c(=O)n(C)c(=O)n(C)c3nc2n1CCCN1CCc2ccccc2C1	i
CCOC(=O)c1nc(Cn2cc(-c3nc(-c4ccsc4)no3)ccc2=O)no1	i
COc1cc(-c2noc(Cn3nc(-c4ccc(C(C)C)cc4)ccc3=O)n2)cc(OC)c1OC	i
